Measurements from PubChem BioAssay (EPA / NIEHS).
Results filed as inconclusive are left out. The source made the active and inactive calls. The calls were made as follows: active = hit-call score of the fitted dose curve at least 0.9, where 1 is the maximum; inconclusive = response in the unintended direction; inactive = score below 0.9.

Each compound was assayed against guinea pig Opioid, Kappa 1 Receptor (OpiateK), OPRK1 (gene 100135587) (UniProt P41144) (assay: NVS_GPCR_gOpiateK: NovaScreen (NVS) G Protein-Coupled Receptor Assay for guinea pig Opioid, Kappa 1 Receptor (OpiateK) (AID 2283252);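 also: radioligand displacement from kappa opioid receptor in guinea pig cerebellar membranes; active means reduced radioligand binding relative to DMSO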).
Sequence of guinea pig Opioid, Kappa 1 Receptor (OpiateK), OPRK1 (gene 100135587) (P41144 whole entry, looked up): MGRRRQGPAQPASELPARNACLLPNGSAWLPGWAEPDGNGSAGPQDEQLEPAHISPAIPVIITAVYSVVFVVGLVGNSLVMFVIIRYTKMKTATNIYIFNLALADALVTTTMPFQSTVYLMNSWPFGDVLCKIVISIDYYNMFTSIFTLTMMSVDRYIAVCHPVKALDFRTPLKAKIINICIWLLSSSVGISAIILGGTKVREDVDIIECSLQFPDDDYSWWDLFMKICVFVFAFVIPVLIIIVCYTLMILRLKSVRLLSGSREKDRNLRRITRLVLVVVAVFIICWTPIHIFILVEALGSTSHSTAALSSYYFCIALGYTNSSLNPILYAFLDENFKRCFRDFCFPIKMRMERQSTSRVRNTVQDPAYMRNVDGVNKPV
In short: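 Guinea pig cerebellar membranes, radioligand displacement with filter-based scintillation counting, 2 h after dosing. Primary screen single concentration 25 uM in duplicate; actives retested in concentration series; loss of binding fitted versus DMSO.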
`CCOC(=O)C1=NN(c2ccc(Cl)cc2Cl)C(C)(C(=O)OCC)C1` (configuration not stated) was tested, and the AC50 was 14.3 µM (active). With `CC(C)[N+](C)(CCOC(=O)C1c2ccccc2Oc2ccccc21)C(C)C` the AC50 was 11.1 µM (active). With `CC1=CC=C(C(C)C)CC1` the outcome was “inactive”. With `COC(OC)(C(=O)c1ccccc1)c1ccccc1` the AC50 was 13.6 µM (active).

These compounds were tested against human Adenosine A1 Receptor (AdoRA1), ADORA1 (gene 134) (UniProt P30542) (assay: NVS_GPCR_hAdoRA1: NovaScreen (NVS) G Protein-Coupled Receptor Assay for human Adenosine A1 Receptor (AdoRA1) (AID 2283254)).
Sequence of human Adenosine A1 Receptor (AdoRA1), ADORA1 (gene 134) (P30542 whole entry, looked up): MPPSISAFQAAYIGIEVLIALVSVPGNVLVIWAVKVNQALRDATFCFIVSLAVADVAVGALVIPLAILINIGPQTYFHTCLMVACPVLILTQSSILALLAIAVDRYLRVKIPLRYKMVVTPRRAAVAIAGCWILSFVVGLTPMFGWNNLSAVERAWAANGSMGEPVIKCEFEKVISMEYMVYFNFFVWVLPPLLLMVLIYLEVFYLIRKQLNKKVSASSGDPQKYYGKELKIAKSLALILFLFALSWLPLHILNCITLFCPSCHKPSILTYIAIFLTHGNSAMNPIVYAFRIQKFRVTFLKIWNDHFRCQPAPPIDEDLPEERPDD
In short: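 Hum. cortical membranes + radioligand, cmpd 1 h; filtration, scintillation count. Readout = decrease vs DMSO. Primary 25 uM dup; hits → conc. series.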
In the case of `Oc1ccc(/C=C/c2cc(O)cc(O)c2)cc1`, the outcome is reported as “inactive”. In the case of `CCCCCCCCCCCCCc1ccccc1`, the outcome is reported as “inactive”. `Nc1nc(N)nc(-c2ccccc2)n1` was tested, and the AC50 was 6.11 µM (active).

What follows are compounds tested against human Adenosine A2a Receptor (AdoRA2a), ADORA2A (gene 135) (UniProt P29274) (assay: NVS_GPCR_hAdoRA2a: NovaScreen (NVS) G Protein-Coupled Receptor Assay for human Adenosine A2a Receptor (AdoRA2a) (AID 2283256)).
Sequence of human Adenosine A2a Receptor (AdoRA2a), ADORA2A (gene 135) (P29274 whole entry, looked up): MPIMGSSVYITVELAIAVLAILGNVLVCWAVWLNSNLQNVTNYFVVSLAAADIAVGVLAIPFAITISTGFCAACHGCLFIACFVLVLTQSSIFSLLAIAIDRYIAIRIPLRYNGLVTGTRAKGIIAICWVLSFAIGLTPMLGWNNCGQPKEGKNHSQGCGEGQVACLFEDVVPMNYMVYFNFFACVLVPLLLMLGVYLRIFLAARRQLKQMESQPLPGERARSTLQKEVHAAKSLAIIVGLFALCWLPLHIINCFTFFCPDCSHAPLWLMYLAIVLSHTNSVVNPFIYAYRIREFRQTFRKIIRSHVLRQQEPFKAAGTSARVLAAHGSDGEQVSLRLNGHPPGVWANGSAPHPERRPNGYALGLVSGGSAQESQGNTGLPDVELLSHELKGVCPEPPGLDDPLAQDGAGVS
In short: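 Radioligand displacement on HEK293-derived membrane protein, cell-free; filter-based scintillation counting 1.5 hours after dosing, loss of signal vs DMSO. Single-point duplicate screen at 25 uM, actives retested in concentration series.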
In the case of `Cn1ccnc1`, the outcome is reported as “inactive”. `Cc1c[nH]c(=O)[nH]c1=O` was tested, and the outcome was “inactive”. For `c1ccc(-c2nc3ccccc3[nH]2)cc1`, the outcome was “inactive”. For `Oc1ccc(/C=C/c2cc(O)cc(O)c2)cc1`, the AC50 was 17.9 µM (active). With `Nc1nc(N)nc(-c2ccccc2)n1` the AC50 was 3.01 µM (active).

What follows are compounds tested against Muscarinic acetylcholine receptor M2 (Homo sapiens) (UniProt P08172) (assay: NVS_GPCR_hM2: NovaScreen (NVS) G Protein-Coupled Receptor Assay for human Muscarinic, M2 Receptor (AID 2283273)).
Sequence of Muscarinic acetylcholine receptor M2 (Homo sapiens) (P08172 whole entry, looked up): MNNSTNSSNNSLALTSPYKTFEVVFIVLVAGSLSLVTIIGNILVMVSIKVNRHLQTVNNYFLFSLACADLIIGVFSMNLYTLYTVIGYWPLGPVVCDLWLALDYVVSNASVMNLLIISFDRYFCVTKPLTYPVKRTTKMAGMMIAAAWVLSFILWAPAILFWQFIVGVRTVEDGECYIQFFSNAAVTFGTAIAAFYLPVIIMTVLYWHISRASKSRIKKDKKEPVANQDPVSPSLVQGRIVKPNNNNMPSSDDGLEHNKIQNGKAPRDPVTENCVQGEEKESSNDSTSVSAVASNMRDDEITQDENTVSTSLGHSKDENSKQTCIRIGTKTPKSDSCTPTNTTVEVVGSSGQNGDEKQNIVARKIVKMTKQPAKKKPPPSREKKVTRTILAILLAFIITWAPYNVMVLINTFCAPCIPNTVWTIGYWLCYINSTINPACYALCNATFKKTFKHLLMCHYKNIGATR
In short: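 Radioligand displacement on human M2 receptor membranes from CHO cells, 1 h incubation, filtration with scintillation counting. Primary screen in duplicate at 25 uM; actives retested in concentration series; loss of signal fitted versus DMSO.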
For `Cc1c(O)cccc1O`, the outcome was “inactive”. `CCCCCCCCC(CO)CCCCCC` (configuration not stated) was tested, and the outcome was “inactive”. `CC(C)[N+](C)(CCOC(=O)C1c2ccccc2Oc2ccccc21)C(C)C` was tested, and the AC50 was 0.00229 µM (active).

Each compound was assayed against human Neurokinin, NK2 Receptor, TACR2 (gene 6865) (UniProt P21452) (assay: NVS_GPCR_hNK2: NovaScreen (NVS) G Protein-Coupled Receptor Assay for human Neurokinin, NK2 Receptor (AID 2283278);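 also: actives reduce bound radioligand signal relative to DMSO baseline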).
Sequence of human Neurokinin, NK2 Receptor, TACR2 (gene 6865) (P21452 whole entry, looked up): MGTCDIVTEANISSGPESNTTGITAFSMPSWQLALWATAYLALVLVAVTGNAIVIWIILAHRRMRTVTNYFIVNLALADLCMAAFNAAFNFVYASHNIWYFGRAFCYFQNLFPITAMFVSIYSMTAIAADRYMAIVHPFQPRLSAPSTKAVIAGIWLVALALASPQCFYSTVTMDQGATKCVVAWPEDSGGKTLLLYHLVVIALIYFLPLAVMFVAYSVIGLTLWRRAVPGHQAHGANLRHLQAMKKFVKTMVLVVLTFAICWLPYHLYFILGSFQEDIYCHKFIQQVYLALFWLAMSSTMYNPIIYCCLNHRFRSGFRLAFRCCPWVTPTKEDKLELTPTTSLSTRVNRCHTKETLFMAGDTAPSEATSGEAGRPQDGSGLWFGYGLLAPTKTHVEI
Procedure: NVS_GPCR_hNK2 is a biochemical, single-readout assay that uses extracted gene-proteins from CHO in a cell-free assay. Measurements were taken 4 hours after chemical dosing in a 96-well plate.NVS_GPCR_hNK2 is one of one assay component(s) measured or calculated from the NVS_GPCR_hNK2 assay. It is designed to make measurements of radioligand binding, a form of binding reporter, as detected with scintillation counting signals by Filter-based radiodetection technology.Data from the assay component NVS_GPCR_hNK2 was analyzed into 1 assay endpoint. This assay endpoint, NVS_GPCR_hNK2, was analyzed in the positive analysis fitting direction relative to DMSO as the negative control and baseline of activity. Using a type of binding reporter, loss-of-signal activity can be used to understand changes in the binding as they relate to the gene TACR2. Furthermore, this assay endpoint can be referred to as a primary readout, because the performed assay has only produced 1 assay endpoint. To generalize the intended target to other relatable targets, this assay endpoint is annotated to the gpcr intended target family, where the subfamily is rhodopsin-like receptor.
Binding assays used specific radioligands (tritiated, iodinated) with non-radioactive competitive displacement ligands in agonist or antagonist protocols (as indicated) and various reference compounds and inhibitors to titrate specific binding to receptors and transporters. Most enzyme assays (CYPs, kinases, phosphatases, proteases, HDACs) used recombinant protein and specific substrates (fluorescence mostly, some colorimetric and radioactive) and inhibitors, followed by a biochemical separation of substrate and product. All assays for the biochemical HTS were initially run in duplicate at a single concentration (10 uM for CYP450 assays and 25 uM for all others). […] Each assay was run with positive and negative controls, and concurrent controls on every plate. The follow-up (secondary) screen tested active chemical-pairs in concentration series, as well as a few additional assays not tested in the primary screen, some selected negative inactives, and several cases re-run in the concentration series for confirmatory purposes.
With `CCOC(=O)/C=C\C(=O)OCC` the outcome was “inactive”. `Oc1ccc(/C=C/c2cc(O)cc(O)c2)cc1` was tested, and the AC50 was 0.835 µM (active). With `CC(C)[N+](C)(CCOC(=O)C1c2ccccc2Oc2ccccc21)C(C)C` the AC50 was 17.7 µM (active). In the case of `c1ccc2sc(SSN3CCOCC3)nc2c1`, the AC50 is reported as 3.65 µM (active). With `[Cl][Sc]([Cl])[Cl]` the outcome was “inactive”.

These compounds were tested against human Thromboxane A2 Receptor (TXA2), TBXA2R (gene 6915) (UniProt P21731) (assay: NVS_GPCR_hTXA2: NovaScreen (NVS) G Protein-Coupled Receptor Assay for human Thromboxane A2 Receptor (TXA2) (AID 2283282);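 also: actives reduce bound radioligand signal relative to DMSO baseline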).
Sequence of human Thromboxane A2 Receptor (TXA2), TBXA2R (gene 6915) (P21731 whole entry, looked up): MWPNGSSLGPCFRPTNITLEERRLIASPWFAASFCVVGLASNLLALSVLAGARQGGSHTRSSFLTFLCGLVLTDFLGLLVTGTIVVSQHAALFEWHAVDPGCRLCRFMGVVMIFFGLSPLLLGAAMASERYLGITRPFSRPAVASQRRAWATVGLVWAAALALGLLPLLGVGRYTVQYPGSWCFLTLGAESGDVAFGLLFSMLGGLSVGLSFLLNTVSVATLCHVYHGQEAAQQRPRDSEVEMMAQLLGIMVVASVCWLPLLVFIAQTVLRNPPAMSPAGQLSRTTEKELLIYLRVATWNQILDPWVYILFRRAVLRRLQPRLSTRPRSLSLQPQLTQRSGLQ
In short: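 Human platelet-derived receptor preparation incubated with test chemical and radiolabelled ligand for 1 hour, cell-free. Bound label was separated by filtration and counted; displacement relative to DMSO controls gave activity, screened at 25 uM, then titrated.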
For `CC(C)=NNC(N)=S`, the outcome was “inactive”. In the case of `Fc1ccc(Br)cc1`, the outcome is reported as “inactive”. For `CCC(C)c1ccccc1` (configuration not stated), the AC50 was 2.46 µM (active). For `Clc1cccnc1`, the outcome was “inactive”. In the case of `CCOC(=O)/C=C\C(=O)OCC`, the outcome is reported as “inactive”. With `CCCCC1C(=O)N(c2ccccc2)N(c2ccccc2)C1=O` the outcome was “inactive”. `CCOC(=O)C1=NN(c2ccc(Cl)cc2Cl)C(C)(C(=O)OCC)C1` (configuration not stated) was tested, and the outcome was “inactive”. With `Oc1c(Cl)cc(Cl)c(Cl)c1Cl` the outcome was “inactive”. `c1ccc(-c2nc3ccccc3[nH]2)cc1` was tested, and the AC50 was 7.64 µM (active). In the case of `Oc1ccc(/C=C/c2cc(O)cc(O)c2)cc1`, the outcome is reported as “inactive”. With `CCc1cccc(C)c1N(C(=O)CS(=O)(=O)O)C(C)COC` (configuration not stated) the outcome was “inactive”. For `CCCCCCC=O`, the outcome was “inactive”. In the case of `CC/C=C\C/C=C\C/C=C\CCCCCCCC(=O)OC`, the AC50 is reported as 2.66 µM (active).

These compounds were tested against human Opioid Receptor Mu (Opiate Mu), OPRM1 (gene 4988) (UniProt P35372) (assay: NVS_GPCR_hOpiate_mu: NovaScreen (NVS) G Protein-Coupled Receptor Assay for human Opioid Receptor Mu (Opiate Mu) (AID 2283290);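 also: hits lower bound tracer signal versus DMSO meaning displacement of the ligand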).
Sequence of human Opioid Receptor Mu (Opiate Mu), OPRM1 (gene 4988) (P35372 whole entry, looked up): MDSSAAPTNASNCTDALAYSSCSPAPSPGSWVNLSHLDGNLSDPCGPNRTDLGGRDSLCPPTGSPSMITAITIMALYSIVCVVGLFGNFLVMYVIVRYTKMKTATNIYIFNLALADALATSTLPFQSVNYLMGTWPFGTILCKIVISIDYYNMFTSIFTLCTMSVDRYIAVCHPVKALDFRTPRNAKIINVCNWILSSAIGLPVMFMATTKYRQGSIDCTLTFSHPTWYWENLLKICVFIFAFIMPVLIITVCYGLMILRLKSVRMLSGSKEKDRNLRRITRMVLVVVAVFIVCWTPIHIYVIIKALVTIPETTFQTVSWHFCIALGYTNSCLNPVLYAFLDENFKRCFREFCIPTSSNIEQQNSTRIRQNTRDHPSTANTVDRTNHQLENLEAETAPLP
In short: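 CHO-derived receptor protein, cell-free; radioligand displacement, filtration + scintillation counting, read at 2.5 h. DMSO = negative control/baseline. Primary: 25 uM single conc, duplicate; secondary: concentration series.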
With `CC(C)CCCCCOC(=O)CS` the AC50 was 39.8 µM (active). `CC1=C(O)C(=O)C(C)O1` (configuration not stated) was tested, and the outcome was “inactive”. For `CC(C=O)c1ccccc1` (configuration not stated), the outcome was “inactive”. With `CC/C=C\C/C=C\C/C=C\CCCCCCCC(=O)OC` the AC50 was 16.1 µM (active).
